For 4 molecules, composite z-score and z-score results are on record in PubChem BioAssay.

Calls of active or inactive are those of the source. Unless noted, how the calls were made is not given here.

Test [1] deals with Wnt5a (protein binding on small-molecule microarray). Put plainly: Wnt5a binders on small-molecule microarray, primary screen, biophysical, 635/667 nm fluorescence (AID 1142).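 Further: fluorescence read at 667 nm with signal to noise per printed feature.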 The conditions noted are these: 635 nm fluorescence, higher = more signal.
Test [2] in a line: cell viability in Huh7 cells, primary screen, cytotoxicity control for HCV replication inhibitor project, CellTiter-Glo luminescence, basal, 48 h (AID 1143).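 Further: Huh7 hepatoma cells carrying a hepatitis C replication reporter with no stimulus; test concentration not given here.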 The following applies: Huh7 HCV replicon, higher = more signal, called active from +8 up or from −8 down.
Test [3] in a line: P. aeruginosa biofilm formation inhibitors, primary screen, PAO1 strain, BacTiter-Glo luminescence, LB-PBS (AID 1144). The following applies: 12 h, higher = more signal.
Test [4] can be described thus: CREB reporter modulators without forskolin, primary screen, cell-based, PC12, CRE-LacZ reporter, unstimulated (AID 1145). The conditions noted are these: no forskolin, luminescence, 4.5 h, higher = more signal, called active from +8 up or from −8 down.
Test [5] can be described thus: CREB reporter modulators under forskolin, primary screen, cell-based, PC12, CRE-LacZ reporter, forskolin-stimulated (AID 1146).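 Further: PC12 cells with 6xCRE LacZ reporter stimulated by forskolin 10 µM; beta-galactosidase reporter signal reflecting CREB driven transcription.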 The conditions noted are these: luminescence, 4.5 h, higher = more signal, called active from +8 up or from −8 down.
In test [6] the target is Streptavidin (Streptomyces avidinii) (UniProt P22629). Put plainly: streptavidin binders on small-molecule microarray, primary screen, artefact control for SMM compound annotation, biophysical, 635/667 nm fluorescence (AID 1147).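 Further: signal reflects streptavidin binding to arrayed compounds as a control protein.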 The conditions noted are these: streptavidin binding, higher = more signal.
Streptavidin (Streptomyces avidinii), sequence (P22629 whole entry, looked up): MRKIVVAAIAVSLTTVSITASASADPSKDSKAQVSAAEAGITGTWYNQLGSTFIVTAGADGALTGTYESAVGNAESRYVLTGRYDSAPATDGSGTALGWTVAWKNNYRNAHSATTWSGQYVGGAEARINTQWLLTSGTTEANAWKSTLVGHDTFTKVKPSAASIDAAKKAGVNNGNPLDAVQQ
A short description of test [7]: small-molecule binders of probe aInhba, primary screen, biochemical, small-molecule microarray, 635/667 nm fluorescence (AID 1148).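 Further: score merges 667nm spot fluorescence with signal-to-noise for antibody binding to printed compounds.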 The following applies: higher = more signal.
The target in test [8] is Torsin-1A (Homo sapiens) (UniProt O14656). The experiment in a line: torsin A binders from cell lysate, primary screen, small-molecule microarray, wild-type, 635/667 nm (AID 1149). The conditions noted are these: COS7 hTOR1A-WT lysate, 635 nm fluorescence, higher = more signal.
Torsin-1A (Homo sapiens), sequence (O14656 whole entry, looked up): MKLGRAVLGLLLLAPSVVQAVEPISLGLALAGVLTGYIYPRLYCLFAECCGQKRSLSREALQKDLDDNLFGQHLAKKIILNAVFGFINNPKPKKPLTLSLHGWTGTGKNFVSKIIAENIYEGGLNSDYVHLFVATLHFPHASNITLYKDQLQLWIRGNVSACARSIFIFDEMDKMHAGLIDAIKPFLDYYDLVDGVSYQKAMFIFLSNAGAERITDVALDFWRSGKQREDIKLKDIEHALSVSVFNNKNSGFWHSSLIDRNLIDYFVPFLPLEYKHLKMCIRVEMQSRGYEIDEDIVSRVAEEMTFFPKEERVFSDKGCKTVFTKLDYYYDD
Test [9] has the same target. Put plainly: small-molecule binders of mutant TOR1A in lysate, primary screen, cell lysate, small-molecule microarray, COS7 lysate, 635/667 nm fluorescence (AID 1150).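 Further: score pools 667 nm emission and signal to noise measuring lysate protein binding.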 The conditions noted are these: COS7 hTOR1A mutant lysate, 635 nm fluorescence, higher = more signal.
Test [10] relates to Sonic hedgehog protein (Shh). Put plainly: small-molecule binders of Shh protein, primary screen, biochemical, small-molecule microarray, 635/667 nm fluorescence (AID 1151).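 Further: Shh protein binding to compounds spotted on small-molecule microarray slides; score combines spot fluorescence intensity with signal-to-noise across triplicate slides.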 The conditions noted are these: small-molecule microarray binding, 635 nm fluorescence; higher = more signal.
Test [11] can be described thus: E. coli DRC41 culture turbidity changes, primary screen, E. coli filamentation inducer project, strain DRC41, OD650, 48 h (AID 1152).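 Further: E. coli MC1000 strain DRC41 lacking acrAB efflux pump and sulA.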 The following applies: E. coli DRC41 (acrAB sulA), higher = more signal, called active from +8 up or from −8 down.
The nature of test [12]: small-molecule binders of probe aLefty1, primary screen, biochemical, small-molecule microarray, 635/667 nm fluorescence (AID 1153).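 Further: score merges spot fluorescence with signal-to-noise ratio from the scanned slide images.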 The conditions noted are these: higher = more signal.
A short description of test [13]: PSAC antagonists in infected red cells, primary screen, cell-based, P. falciparum Indochina, OD700, 1 h (AID 1154). The following applies: P. falciparum Indochina infected RBC osmotic lysis, higher = more signal, called active from +8 up or from −8 down.
Test [14] is described as follows: PSAC antagonists in infected red cells, primary screen, cell-based, P. falciparum Indochina, OD700, 2 h (AID 1155).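 Further: lysis reports solute entry through the parasite surface anion channel PSAC; channel blockers reduce lysis of infected cells.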 The following applies: P. falciparum Indochina infected erythrocytes, osmotic lysis OD700; higher = more signal, called active from +8 up or from −8 down.
A short description of test [15]: osmotic lysis modulators in infected erythrocytes, primary screen, PSAC antagonist project, cell-based, P. falciparum Indochina, OD700, 3 h (AID 1156). The conditions noted are these: higher = more signal, called active from +8 up or from −8 down.
A short description of test [16]: PSAC antagonists in infected red cells, primary screen, cell-based, P. falciparum Indochina, OD700, 18 h (AID 1157). The following applies: P. falciparum Indochina infected erythrocytes, osmotic lysis OD700, 18 h; higher = more signal, called active from +8 up or from −8 down.
Test [17] is described as follows: modulators of S6 phosphorylation in cells, primary screen, cell-based, A549, cytoblot, luminescence, serum-stimulated (AID 1158).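 Further: serum-stimulated A549 lung adenocarcinoma cells; signal is phosphorylated S6 detected by cytoblot immunostaining with HRP secondary.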 The following applies: A549 phospho-S6 cytoblot, 5 h, higher = more signal.
In test [18] the target is NADPH oxidase 2 (Homo sapiens) (UniProt P04839). Put plainly: NOX2-dependent H2O2 signal modulators, primary screen, NOX inhibitor project, cell-based, HEK293-NOX2, PMA-stimulated, Amplex Red fluorescence (AID 1159). Further: test concentration not given here. The following applies: 45 min, higher = more signal, called active from +8 up or from −8 down.
NADPH oxidase 2 (Homo sapiens), sequence (P04839 whole entry, looked up): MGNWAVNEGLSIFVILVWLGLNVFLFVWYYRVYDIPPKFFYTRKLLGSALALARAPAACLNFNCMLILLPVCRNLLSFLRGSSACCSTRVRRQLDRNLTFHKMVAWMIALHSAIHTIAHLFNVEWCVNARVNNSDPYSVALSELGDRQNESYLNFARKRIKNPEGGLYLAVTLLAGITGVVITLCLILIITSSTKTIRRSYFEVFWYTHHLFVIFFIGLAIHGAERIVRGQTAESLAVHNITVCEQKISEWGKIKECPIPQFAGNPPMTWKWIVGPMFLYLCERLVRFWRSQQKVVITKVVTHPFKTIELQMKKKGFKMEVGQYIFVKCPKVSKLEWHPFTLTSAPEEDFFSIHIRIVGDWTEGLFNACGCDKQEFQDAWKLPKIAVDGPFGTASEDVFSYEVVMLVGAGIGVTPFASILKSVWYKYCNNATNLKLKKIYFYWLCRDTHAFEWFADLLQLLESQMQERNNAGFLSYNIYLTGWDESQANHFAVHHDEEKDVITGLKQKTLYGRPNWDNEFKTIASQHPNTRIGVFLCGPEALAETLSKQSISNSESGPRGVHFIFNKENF
The target of test [19] is NADPH oxidase 4 (Homo sapiens) (UniProt Q9NPH5). Put plainly: NOX4-dependent H2O2 signal modulators, primary screen, NOX inhibitor project, cell-based, HEK293-NOX4, tetracycline-induced, Amplex Red fluorescence (AID 1160). The following applies: 45 min, higher = more signal, called active from +8 up or from −8 down.
NADPH oxidase 4 (Homo sapiens), sequence (Q9NPH5 whole entry, looked up): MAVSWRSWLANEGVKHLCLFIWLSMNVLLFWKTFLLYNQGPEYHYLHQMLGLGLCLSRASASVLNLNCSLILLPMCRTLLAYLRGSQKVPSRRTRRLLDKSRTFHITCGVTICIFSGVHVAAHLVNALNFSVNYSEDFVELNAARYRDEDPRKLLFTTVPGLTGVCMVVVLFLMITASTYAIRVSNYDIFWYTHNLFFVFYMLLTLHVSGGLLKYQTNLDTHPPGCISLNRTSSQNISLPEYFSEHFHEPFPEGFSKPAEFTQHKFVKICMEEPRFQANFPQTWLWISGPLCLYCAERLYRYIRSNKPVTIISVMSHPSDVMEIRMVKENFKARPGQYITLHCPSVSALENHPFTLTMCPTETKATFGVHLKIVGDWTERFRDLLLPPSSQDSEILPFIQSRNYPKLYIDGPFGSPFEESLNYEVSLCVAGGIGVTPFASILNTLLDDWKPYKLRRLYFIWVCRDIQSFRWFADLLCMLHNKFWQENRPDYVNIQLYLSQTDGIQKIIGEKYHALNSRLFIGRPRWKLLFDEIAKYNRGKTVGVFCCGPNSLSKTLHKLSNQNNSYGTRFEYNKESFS
Test [20] deals with NADPH oxidase 5 (Homo sapiens) (UniProt Q96PH1). The experiment in a line: NOX5-dependent H2O2 signal modulators, primary screen, NOX inhibitor project, cell-based, HEK293-NOX5, Amplex Red fluorescence (AID 1161). The conditions noted are these: HEK293-NOX5, ionomycin, 45 min, higher = more signal.
NADPH oxidase 5 (Homo sapiens), sequence (Q96PH1 whole entry, looked up): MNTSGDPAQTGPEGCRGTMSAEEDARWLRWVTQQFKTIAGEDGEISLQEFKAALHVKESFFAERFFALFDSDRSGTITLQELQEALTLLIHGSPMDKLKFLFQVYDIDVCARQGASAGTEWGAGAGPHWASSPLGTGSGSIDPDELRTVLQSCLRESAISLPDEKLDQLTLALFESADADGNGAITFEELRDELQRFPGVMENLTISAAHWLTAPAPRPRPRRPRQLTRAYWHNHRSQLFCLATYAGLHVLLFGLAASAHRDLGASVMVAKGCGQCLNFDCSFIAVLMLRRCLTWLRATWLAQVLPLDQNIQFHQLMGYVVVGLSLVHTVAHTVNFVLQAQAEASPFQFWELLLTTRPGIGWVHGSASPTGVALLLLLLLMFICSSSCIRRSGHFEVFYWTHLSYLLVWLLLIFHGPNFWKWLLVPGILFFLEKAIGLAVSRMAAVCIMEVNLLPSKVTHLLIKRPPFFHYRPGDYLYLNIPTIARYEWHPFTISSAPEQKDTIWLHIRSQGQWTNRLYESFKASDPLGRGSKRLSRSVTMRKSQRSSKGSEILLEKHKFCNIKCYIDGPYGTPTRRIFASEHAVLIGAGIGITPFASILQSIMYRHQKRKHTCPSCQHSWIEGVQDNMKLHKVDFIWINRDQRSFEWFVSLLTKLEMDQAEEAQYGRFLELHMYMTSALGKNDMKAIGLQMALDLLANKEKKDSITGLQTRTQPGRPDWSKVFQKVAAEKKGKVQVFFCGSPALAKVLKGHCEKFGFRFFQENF

Turning to `C=C(CCCC)C(=O)CC[C@H](OC(=O)c1ccccc1-c1ccccc1C(=O)O)c1ccccc1OCCO`, the composite z-score in test [1] was -0.131; in test [6], -0.759; in [7], -0.179; with Torsin-1A (Homo sapiens) [8] it was 1.03; in the test with Torsin-1A (Homo sapiens) [9] it was 0.221; in test [10], 2.07. The same molecule gave a composite z-score in test [12] of -0.0984. Further, the z-score in [2] is -0.397 (inactive); in test [3], -0.447 (inactive); in [4], 5.04 (inactive); in [5] it was 5.73 (inactive); in test [11], 0.509 (inactive); in [13] it was 8.58 (active). The z-score in [14] was 1.56 (inactive); in test [15], 1.82 (inactive); in test [16], 0.944 (inactive); in test [17], -0.27; in test [18], 3.25 (inactive); in test [19], 0.0107 (inactive). For the same molecule, in test [20], the z-score was -1.15.
In the case of `Cc1ccc([C@H]2C(C(=O)O)=C[C@@H](C(C)(C)C)N2S(=O)(=O)c2ccc(C)cc2)cc1`, the composite z-score in [1] was 0.285; in test [6] it was 1.54; in test [7], 0.271; in the test with Torsin-1A (Homo sapiens) [8] it was 0.0948; in the test with Torsin-1A (Homo sapiens) [9], 0.465; in test [10] it was 0.347. This molecule had a composite z-score in [12] of 0.141. The z-score in test [2] is -0.117 (inactive); in test [3], 0.62 (inactive); in test [4] it was -0.312 (inactive); in [5] it was 0.134 (inactive); in test [11], -1.18 (inactive); in test [13] it was 0.212 (inactive). Also, the z-score is 0.934 (inactive) in test [14]; -0.627 (inactive) in test [15]; 0.585 (inactive) in test [16]; -0.213 in test [17]; 0.96 (inactive) in test [18]; -2.84 (inactive) in test [19]. In test [20], this molecule returned a z-score of -0.357.
Consider `NC(=O)N1C(=O)C2C(C1=O)C1C=C(CCCO)C2C(C2CC2)N1Cc1cccc(OC(F)(F)F)c1` (stereo not given), for which the composite z-score in test [1] was -0.352; in test [6] it was -0.439; in test [7], -0.182; in the test with Torsin-1A (Homo sapiens) [8], 1.51; with Torsin-1A (Homo sapiens) [9], 1.59; in [10], 0.393. Also, the composite z-score in [12] was -0.195. Moreover, the z-score in test [2] was -0.458 (inactive); in test [3], 1.35 (inactive); in test [4], 0.522 (inactive); in test [5] it was 1.62 (inactive); in [11] it was -0.778 (inactive); in test [13], 1.03 (inactive). The z-score in test [14] was 0.275 (inactive); in [15] it was -0.351 (inactive); in test [16], 0.161 (inactive); in [17], -0.898; in test [18], 0.699 (inactive); in [19] it was -0.685 (inactive). In test [20], this molecule showed a z-score of -0.738.
For `COc1ccc([Si](C)(C)[C@@H]2[C@@H](CC(=O)N3Cc4ccccc4C[C@H]3CO)O[C@]3(C(=O)N(Cc4ccc(N5CCC5=O)cc4)c4ccccc43)[C@H]2C)cc1`, the composite z-score in test [1] was 0.159; in [6] it was 0.673; in test [7] it was -0.167; with Torsin-1A (Homo sapiens) [8], -0.191; in the test with Torsin-1A (Homo sapiens) [9], 0.585; in test [10] it was 1.74. The same molecule registered a composite z-score in test [12] of 0.0253. Also, the z-score in test [2] was -3.32 (inactive); in [3], -1.1 (inactive); in [4] it was 0.409 (inactive); in [5], -0.448 (inactive); in [11], 0.238 (inactive); in [13], 5.02 (inactive). In addition, the z-score in test [14] was 1.31 (inactive); in test [15], 0.538 (inactive); in [16], 1.14 (inactive); in [17], 0.0933; in [18], 0.669 (inactive); in test [19], 0.841 (inactive). The z-score in [20] was 2.36.
